Bioassay records: PubChem BioAssay, National Center for Advancing Translational Sciences (NCATS)
Sampled rows, rich in hits. Any-hit rate of the full collection: about 6.3%.
VP16 counter: counter-screen for ROR gamma inhibitors: Gal4-VP16 reporter. Drosophila S2 Gal4-VP16 UAS-luciferase, luminescence, 20 h. Potency, µM (titrated, usually from 53.6 µM), for the others: top-dose activity, negative = inhibition, actives largely listed as inhibitors. 310,000 compounds, 3.5% hits. AID 2546;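 also: Gal4-VP16 expression switched on by copper sulfate through the metallothionein promoter; % is scaled to controls: 0 for no effect and ±100 for the full control effect; nearly all actives have a fitted effect of over 50% in size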
ATXN2 expr inh: reduces ATXN2 reporter expression in HEK-293 cells | HEK-293 ATXN2-luciferase reporter, luminescence, 24 h | Potency, µM (doses to about 57 µM), inactives show top-dose activity change, negative = inhibition, most hits filed as inhibitors | 360,000 compounds, 0.72% hits | AID 1745845; also: % is scaled to controls: 0 for no effect and ±100 for the full control effect; nearly all actives have a fitted effect of over 55% in size
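ATXN2-luciferase reporter cells (luciferase flanked by upstream and downstream ATXN2 gene portions) were treated 24 h at 37 °C with compounds at up to 57 uM. SteadyGlo luminescence gave expression; GF-AFC fluorescence gave viability.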
HepG2 viability: counter-screen for TGF-b inhibitors: cytotoxicity in HepG2 cells | HepG2 CAGA-GFP viability, ATP luminescence, 18 h | Potency, µM (top dose mostly 46.1 µM), for the others: at the highest dose activity change, negative = cytotoxicity, actives largely listed as cytotoxic | 410,000 compounds, 0.76% hits
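CellTiter-Glo luminescence gave cytotoxicity after 18 hours at 37 degrees C. The cells were HepG2 CAGA-GFP in 1% FBS DMEM, stimulated with 500 pg/mL TGF-beta after compound addition. %Activity was normalised to no-cell wells (complete cell-killing) and DMSO (no toxicity), and curves were fitted and classified.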
S2 tox: viability counter-screen for ATXN expression inhibitors | S2 cells (HEK-293 line with an ATXN2-luciferase reporter) viability, CellTiter-Fluor protease fluorescence, 24 h | Potency, µM (doses to about 56.7 µM), actives largely listed as cytotoxic | 400,000 compounds, 0.49% hits | AID 651635; also: nearly all actives have a fitted effect of over 40% in size
RORgamma inh: inhibitors of mouse ROR gamma transcriptional activity; P51450; Drosophila S2 Gal4-RORgamma UAS-luciferase reporter, 20 h; 310,000 compounds, 5.4% hits; Potency, µM (series often up to 53.6 µM), inactives show at the top dose activity change, negative = inhibition, actives largely listed as inhibitors; also: % is scaled to controls: 0 for no effect and ±100 for the full control effect; nearly all actives have a fitted effect of over 60% in size
Target sequence (P51450 whole entry, looked up, the tested form may be a part): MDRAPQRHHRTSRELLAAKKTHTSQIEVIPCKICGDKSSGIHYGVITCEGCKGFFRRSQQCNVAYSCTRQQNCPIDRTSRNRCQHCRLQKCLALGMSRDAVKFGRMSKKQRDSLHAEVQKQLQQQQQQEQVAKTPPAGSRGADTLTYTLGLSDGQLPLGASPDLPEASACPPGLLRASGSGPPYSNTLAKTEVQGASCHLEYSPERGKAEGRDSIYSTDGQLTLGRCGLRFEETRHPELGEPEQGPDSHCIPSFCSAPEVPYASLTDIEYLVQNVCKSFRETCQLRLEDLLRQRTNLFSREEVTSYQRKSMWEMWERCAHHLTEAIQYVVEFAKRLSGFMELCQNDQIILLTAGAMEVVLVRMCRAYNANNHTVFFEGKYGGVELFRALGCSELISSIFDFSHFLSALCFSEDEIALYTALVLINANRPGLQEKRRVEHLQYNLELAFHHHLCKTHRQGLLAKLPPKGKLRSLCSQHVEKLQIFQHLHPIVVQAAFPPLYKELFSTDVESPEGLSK
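A Gal4/UAS one-hybrid system in insect cells: metallothionein-promoter Gal4–ROR gamma fusion plus Photinus luciferase reporter. Copper sulfate 700 uM final, 20 hr ambient incubation, luminescent detection after 10 min with reagent.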
TGFb SMAD3 inh: inhibitors of TGF-b signaling | HepG2 CAGA-GFP TGF-b/SMAD3 reporter, GFP fluorescence, 18 h; TGF-beta stimulated, 500 pg/mL final | 410,000 compounds, 1.2% hits | Potency, µM (top dose mostly 46.1 µM), for the others: at the top dose activity, negative = inhibition, usual class: inhibitors | AID 588855; also: % is scaled to controls: 0 for no effect and ±100 for the full control effect; nearly all actives have a fitted effect of over 65% in size
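HEPG2 CAGA-GFP reporter cells (1000/well, DMEM with 1% FBS) received compounds, then recombinant TGF-beta at 500 pg/mL final for 18 hours at 37 degrees C. Per-cell GFP summed per well was normalised to unstimulated and stimulated DMSO controls before curve fitting.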
* = called active by the depositor; [ ] = dose if it differs, or a comment. Calls follow the shape of the dose curve; as a rule, active = well fitted curve in the direction sought with a large enough effect; inconclusive = small, poorly fitted or top-dose-only effect, or another doubt; inactive = no such curve, though single readings can be large; an effect the other way counts as inactive or inconclusive. Potency is read from the fitted curve at half-maximal effect.

How did Cc1cc(C)nc(N/N=C/c2ccccc2OCc2ccc(Br)cc2)n1 do in these assays?
VP16 counter: inconclusive; ATXN2 expr inh: 7%; HepG2 viability: -9%; S2 tox: inactive; RORgamma inh: 7.1µM*; TGFb SMAD3 inh: 10%

Results for Cc1ccccc1Cn1c(Cc2ccccc2)nc2ccccc21 ?
VP16 counter: inconclusive; ATXN2 expr inh: -9%; HepG2 viability: -6%; S2 tox: inactive; RORgamma inh: 5.6µM*; TGFb SMAD3 inh: -22%

What do the screens show for `Cc1cc(C)n(-c2nnc(Nc3ccc(C)c(Cl)c3)c3ccccc23)n1`?
ATXN2 expr inh: -5%; HepG2 viability: -21%; S2 tox: inactive; TGFb SMAD3 inh: 10µM*

How did Cc1ccc(N2C(=O)CC(Sc3ncn[nH]3)C2=O)cc1C (stereo not drawn) do in these assays?
VP16 counter: inconclusive; ATXN2 expr inh: -7%; HepG2 viability: -3%; S2 tox: inactive; RORgamma inh: inconclusive; TGFb SMAD3 inh: -1%

Results for Nc1nc(-c2ccccc2)cs1 ?
VP16 counter: 6%; ATXN2 expr inh: 14%; HepG2 viability: -4%; S2 tox: inactive; RORgamma inh: 8%; TGFb SMAD3 inh: 1%

How did CCC(=O)NC(c1ccc([N+](=O)[O-])cc1)c1c(O)ccc2ccccc12 (stereo not drawn) do in these assays?
VP16 counter: 11µM*; ATXN2 expr inh: -12%; HepG2 viability: -28%; S2 tox: inconclusive; RORgamma inh: inconclusive; TGFb SMAD3 inh: -16%

Results for C/C(CC(=O)Nc1ccc([N+](=O)[O-])cc1)=N\NC(=O)c1ccccc1O ?
VP16 counter: 16µM*; HepG2 viability: -20%; S2 tox: inactive; RORgamma inh: 11µM*; TGFb SMAD3 inh: inconclusive

Results for Cc1cc(O)ccc1-c1ccc2nncn2c1 ?
ATXN2 expr inh: 5%; HepG2 viability: -37%; S2 tox: inactive; TGFb SMAD3 inh: -22%

Results for CCC(=O)N1CCCC(C(=O)Nc2nc3ccccc3n2C)CC1 (stereo not drawn) ?
ATXN2 expr inh: 8%; HepG2 viability: 9%; S2 tox: inactive; TGFb SMAD3 inh: 14%

What do the screens show for `COc1ccc(NC(=S)Nc2ccc(F)cc2)cc1`?
VP16 counter: inconclusive; HepG2 viability: -1%; S2 tox: inactive; RORgamma inh: inconclusive; TGFb SMAD3 inh: -15%

What do the screens show for `CC(C(Sc1ccccc1N)c1ccccc1)[N+](=O)[O-]` (stereo not drawn)?
VP16 counter: inconclusive; ATXN2 expr inh: inconclusive; HepG2 viability: -70%; S2 tox: 28µM*; RORgamma inh: inconclusive; TGFb SMAD3 inh: inconclusive

How did COc1ccc(-n2cc(CNCCCn3ccnc3)c(-c3cccc(F)c3)n2)cc1 do in these assays?
VP16 counter: 32µM*; ATXN2 expr inh: -29%; HepG2 viability: -47%; S2 tox: inconclusive; RORgamma inh: 11µM*; TGFb SMAD3 inh: inconclusive

Results for O=C1NC(=O)C(Cc2ccccc2F)(C2CCN(Cc3cccn3-c3cccnc3)CC2)N1 (stereo not drawn) ?
S2 tox: inactive

What do the screens show for `CCC(=O)NC(c1cccs1)c1cc(Cl)c2ccccc2c1O` (stereo not drawn)?
ATXN2 expr inh: -30%; HepG2 viability: 1%; S2 tox: inactive; TGFb SMAD3 inh: inconclusive

How did CCN(CC)c1ccc(/C=N/NC(=O)Nc2nonc2N)cc1 do in these assays?
VP16 counter: -99%; ATXN2 expr inh: 22%; HepG2 viability: -11%; S2 tox: inactive; RORgamma inh: 7.1µM*; TGFb SMAD3 inh: -7%

How did CCc1cc(C(=O)NNC(=O)CCl)sc1C do in these assays?
VP16 counter: 17%; HepG2 viability: -31%; S2 tox: 28µM*; RORgamma inh: 10µM*; TGFb SMAD3 inh: 1%

Results for O=C(Nc1cnc2sccn2c1=O)c1ccccc1Cl ?
VP16 counter: inconclusive; ATXN2 expr inh: 9%; HepG2 viability: -19%; S2 tox: inactive; RORgamma inh: 7.1µM*; TGFb SMAD3 inh: -10%

How did S=C(Nc1ccc(Oc2ccccc2)cc1)N(CCCN1CCOCC1)Cc1ccccn1 do in these assays?
VP16 counter: -21%; ATXN2 expr inh: -24%; HepG2 viability: -3%; S2 tox: inactive; RORgamma inh: 14µM*; TGFb SMAD3 inh: 7%

How did COc1ccc(CC(=O)Nc2cccc(-c3nnc(-c4ccc(C)cc4)o3)c2)cc1OC do in these assays?
VP16 counter: inconclusive; ATXN2 expr inh: inconclusive; HepG2 viability: -27%; S2 tox: inconclusive; RORgamma inh: inconclusive; TGFb SMAD3 inh: inconclusive

How did Cc1ccc(CN(Cc2ccco2)C(=O)c2oc3c(C)c(C)ccc3c2C)cc1 do in these assays?
ATXN2 expr inh: -14%; HepG2 viability: -37%; S2 tox: inactive; TGFb SMAD3 inh: inconclusive

Results for Cc1ccc(-c2nnnn2C2C/C(=N\NC(N)=S)C3OCC2O3)cc1 (stereo not drawn) ?
VP16 counter: inconclusive; ATXN2 expr inh: 29%; HepG2 viability: -14%; S2 tox: inactive; RORgamma inh: 10µM*; TGFb SMAD3 inh: -12%

What do the screens show for `COc1cc(OC)c(/C=C/c2c3ccccc3cc[n+]2C)c(OC)c1`?
HepG2 viability: -22%; TGFb SMAD3 inh: 10µM*

How did COc1ccc2c(CNCc3cccs3)c(C(=O)O)n(Cc3ccc(F)cc3Cl)c2c1 do in these assays?
ATXN2 expr inh: 1%; HepG2 viability: -61%; S2 tox: inactive; TGFb SMAD3 inh: inconclusive

Results for CC(C)c1ccc(C(=O)Nc2cccc3cccnc23)cc1 ?
ATXN2 expr inh: 42%; HepG2 viability: -8%; S2 tox: inactive; TGFb SMAD3 inh: -5%

Results for CC(C)Cn1c(-c2ccncc2)n[nH]c1=S ?
VP16 counter: 0%; ATXN2 expr inh: 1%[11.3 µM]; HepG2 viability: 4%; S2 tox: inactive; RORgamma inh: inconclusive; TGFb SMAD3 inh: 2%

What do the screens show for `CC(C)Oc1ccc(C(=O)Nc2ncn[nH]2)cc1`?
VP16 counter: inconclusive; ATXN2 expr inh: 30%; HepG2 viability: 1%; S2 tox: inactive; RORgamma inh: inconclusive; TGFb SMAD3 inh: 11%

What do the screens show for `NNC(=S)Nc1ccc(OC(F)(F)F)cc1`?
VP16 counter: inconclusive; ATXN2 expr inh: -2%; HepG2 viability: -16%; S2 tox: inactive; RORgamma inh: inconclusive; TGFb SMAD3 inh: 0%

What do the screens show for `O=C(C[C@H]1C[C@H](C(=O)N2CCOCC2)[C@@]2(CCC3CCCC3)c3[nH]c4ccc(Cl)cc4c3CCN2C1=O)NCC12CC3CC(CC(C3)C1)C2`?
ATXN2 expr inh: -4%; HepG2 viability: -1%; S2 tox: inactive; TGFb SMAD3 inh: -6%

How did CC(=O)Nc1nonc1-c1nnc(SCc2ccccc2F)n1C do in these assays?
ATXN2 expr inh: 8%; HepG2 viability: -17%; S2 tox: inactive; TGFb SMAD3 inh: 7%
